From PubChem BioAssay (NCATS)
Records with an inconclusive call do not appear. Values without a mark were called inactive. Activity calls are given as the source filed them. Calls come from the whole dose curve; as a rule, active = well fitted cell-killing curve with a large enough effect; inconclusive = small, poorly fitted or top-dose-only effect, or effect the other way; inactive = no such curve, though single readings can be large or run the other way. Starred links: 1 amine or outer side, 2 acyl side, 3 side chain; linkers in the order of their positions; H or OH if unused. Positions of bridges follow the written chain, without caps; N, C: chain ends. Non-standard residues stand in square brackets, D forms with d. Residues, ends and D or L forms follow the SMILES beside them. Chains are numbered I, II in the order given. Actinocin(9to1) = Cc1c2oc3c(C)ccc(C(=O)[*:1])c3nc-2c(C(=O)[*:2])c(N)c1=O; NMeV = CN[CH](C(=O)O)C(C)C; Sar = CNCC(=O)O

Experiment: Quantitative High-Throughput drug screen in 47 multiple myeloma cell lines against the NCATS MIPE library collection: XG1_PLB cell viability assay (AID 1919866); note: nearly all actives have a fitted effect of over 35% in size
Settings: CellTiter-Glo ATP, 48 h; series mostly up to 45.8 µM; viability: at the top concentration
Outline: (§1)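 MIPE 4.0 approved/investigational drugs; 500 cells/well; 48 h 37 °C humidified 5% CO2; CTG luminescence readout; DMSO = 100%, media = 0% viability.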
Potency is the fitted concentration of half-maximal effect.

SMILES | viability | Potency
CC(=O)O[C@@]12CO[C@H]1C[C@H](O)[C@@]1(C)C(=O)[C@H](O)C3=C(C)[C@@H](OC(=O)C(O)[C@@H](NC(=O)OC(C)(C)C)c4ccccc4)C[C@@](O)([C@@H](OC(=O)c4ccccc4)[C@@H]21)C3(C)C (some centres undefined) | 25.5% | 
C[C@H](NCc1ccc(OCc2cccc(F)c2)cc1)C(N)=O |  | 3720 nM (active)
C[C@@]12C(=O)OC(=O)[C@@]1(C)C1CCC2O1 |  | 2640 nM (active)
Cc1c2oc3c(C)ccc(C(=O)NC4C(=O)NC(C(C)C)C(=O)N5CCCC5C(=O)N(C)CC(=O)N(C)C(C(C)C)C(=O)OC4C)c3nc-2c(C(=O)NC2C(=O)NC(C(C)C)C(=O)N3CCCC3C(=O)N(C)CC(=O)N(C)C(C(C)C)C(=O)OC2C)c(N)c1=O (centres undefined) (I: TVP[Sar][NMeV] / II: TVP[Sar][NMeV]; ester I:1-I:C, II:1-II:C; linker I:N-II:N via Actinocin(9to1); configuration not given here) | 2.88% | 
CC(C)c1cnn2c(NCc3ccccc3)cc(NCCCCCCN)nc12 |  | 935 nM (active)
CC(C=CC(=O)NO)=C[C@@H](C)C(=O)c1ccc(N(C)C)cc1 |  | 332 nM (active)
CN1[C@H]2CC(OC(=O)[C@@H](CO)c3ccccc3)C[C@H]1[C@H]1O[C@H]12 (some centres undefined) | 112% [at 23.2 µM] | 
c1ccc(CNc2nc(NCc3ccccc3)c3ccccc3n2)cc1 |  | 7430 nM (active)
CN(C)c1ccc2cc(C(=O)N[C@@H](CCCN=C(N)CCl)C(=O)NCc3ccccc3)ccc2c1 |  | 1180 nM (active)
COc1cccc2c1C(=O)c1c(O)c3c(c(O)c1C2=O)C[C@@](O)(C(=O)CO)C[C@H]3O[C@H]1C[C@H](N)[C@H](O)[C@H](C)O1 |  | 296 nM (active)
CCC(C(=O)O)C1CCC(C)C(C(C)C(O)C(C)C(=O)C(CC)C2OC3(C=CC(O)[C@@]4(CC[C@](C)(C5CC[C@@](O)(CC)C(C)O5)O4)O3)C(C)CC2C)O1 (some centres undefined) |  | 5900 nM (active)
CCC(C=C[C@@H]1OC(=O)C=C[C@H]1C)=C[C@H](C)CC=CC(C)=C[C@@H](C)C(=O)[C@@H](C)[C@H](O)[C@@H](C)CC(C)=CC(=O)O |  | 24.7 nM (active)
CC(C)C[C@H](NC(=O)CNC(=O)c1cc(Cl)ccc1Cl)B1OC(=O)CC(CC(=O)O)(C(=O)O)O1 (some centres undefined) |  | 41.8 nM (active)
COc1cc2c(cc1OC)[C@@H]1C(=O)c3ccc4c(c3O[C@@H]1CO2)C=CC(C)(C)O4 |  | 6620 nM (active)

Experiment: Quantitative High-Throughput drug screen in 47 multiple myeloma cell lines against the NCATS MIPE library collection: VP6_DJ cell viability assay (AID 1919867); note: nearly all actives have a fitted effect of over 40% in size;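 for viability (% of DMSO): 100% = DMSO-only wells and 0% = wells with media alone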
Settings: ATP luminescence, 48 h; series mostly up to 45.8 µM; viability (% of DMSO): at the top concentration
Outline: as §1

SMILES | Potency | viability (% of DMSO)
CCc1ccc(C(=O)Nc2cc(CN3CCN(C)CC3)cc(C(F)(F)F)c2)cc1C#Cc1cnc2ccnn2c1 | 9350 nM (active) | 
C=CC[C@@H]1C=C(C)C[C@H](C)C[C@H](OC)[C@H]2O[C@@](O)(C(=O)C(=O)N3CCCC[C@H]3C(=O)O[C@H](C(C)=C[C@@H]3CC[C@H](O)[C@H](OC)C3)[C@@H](C)[C@@H](O)CC1=O)[C@@H](C)C[C@@H]2OC | 833 nM (active) | 
CO[C@@H]1[C@@H](O)[C@H](O)[C@@H](n2c3c(Cl)cccc3c3c4c(c5c6cccc(Cl)c6[nH]c5c32)C(=O)NC4=O)O[C@@H]1CO | 662 nM (active) | 
C[C@H](NC(=O)C(C#N)=Cc1cccc(Br)n1)c1ccccc1 | 2350 nM (active) | 
Cn1cnc(=N)c2[nH]cnc21 | 66.2 nM (active) | 
CC(C)N1[N]C(=C2C=c3cc(O)ccc3=N2)c2c(N)ncnc21 | 264 nM (active) | 
COc1cccc2c1C(=O)c1c(O)c3c(c(O)c1C2=O)C[C@@](O)(C(=O)CO)C[C@@H]3O[C@H]1C[C@H](N)[C@@H](O)[C@H](C)O1 | 935 nM (active) | 
COc1cc(C=CC(=O)CC(=O)C=Cc2ccc(O)c(OC)c2)ccc1O | 9590 nM (active) | 
CCC[C@H]1C[C@H](C(=O)N[C@@H]([C@@H]2O[C@@H](SC)[C@@H](O)[C@@H](O)[C@@H]2O)[C@H](C)Cl)N(C)C1 |  | 108%
C=CC(=O)Nc1ccc2ncnc(Nc3ccc(OCc4cccc(F)c4)c(Cl)c3)c2c1 | 264 nM (active) | 
OCc1ccccc1O[C@@H]1O[C@H](CO)[C@H](O)[C@H](O)[C@H]1O |  | 162%
Cn1cc(C2=C(c3c4n(c5ccccc35)CCC(CN)C4)C(=O)NC2=O)c2ccccc21 (centres undefined) | 6620 nM (active) | 
O=C(Nc1cccc(Nc2ncc(Br)c(NCCc3cnc[nH]3)n2)c1)N1CCCC1 | 2640 nM (active) | 
C=CCNc1c(O)cc2c(O)c1C[C@@H](C)C[C@H](OC)[C@@H](O)[C@@H](C)C=C(C)[C@H](OC(N)=O)[C@@H](OC)C=CC=C(C)C(=O)N2 | 118 nM (active) | 
CCS(=O)(=O)Nc1ccc2[nH]c(O)c(C(=Nc3ccc(CN4CCCCC4)cc3)c3ccccc3)c2c1 | 590 nM (active) | 
CCN(CC)CCNC(=O)c1c(C)[nH]c(C=C2C(=O)Nc3ccc(F)cc32)c1C | 1520 nM (active) | 
O=C1NC(=O)[C@@H](c2cn3c4c(cccc24)CCC3)[C@H]1c1c[nH]c2ccccc12 | 526 nM (active) | 
COC1=C2C[C@@H](C)C[C@H](OC)[C@@H](O)[C@@H](C)C=C(C)[C@H](OC(N)=O)[C@@H](OC)C=CC=C(C)C(=O)NC(=CC1=O)C2=O | 132 nM (active) | 

SMILES | Potency | viability (% of DMSO)
NC(=NCCCCCCN=C(N)N=C(N)Nc1ccc(Cl)cc1)N=C(N)Nc1ccc(Cl)cc1 | 2350 nM (active) | 
Nc1nc(N)c2nc(-c3cccc(O)c3)c(-c3cccc(O)c3)nc2n1 | 3320 nM (active) | 
CC(C)C[C@H](NC(=O)[C@@H](NC(=O)c1cccc(-c2ccccc2)n1)[C@@H](C)O)B(O)O | 9.3 nM (active) | 
O=C1CSC(=O)N1C(CCc1ccncc1)COc1ccc(-c2cccc([N+](=O)[O-])c2)cc1 (centres undefined) | 4180 nM (active) | 
CC(=O)O[C@@]12CO[C@H]1C[C@H](O)[C@@]1(C)C(=O)[C@H](O)C3=C(C)[C@@H](OC(=O)C(O)[C@@H](NC(=O)OC(C)(C)C)c4ccccc4)C[C@@](O)([C@@H](OC(=O)c4ccccc4)[C@@H]21)C3(C)C (some centres undefined) |  | 71.9%
C[C@H](NCc1ccc(OCc2cccc(F)c2)cc1)C(N)=O | 2350 nM (active) | 
C[C@@]12C(=O)OC(=O)[C@@]1(C)C1CCC2O1 | 2350 nM (active) | 
Cc1c2oc3c(C)ccc(C(=O)NC4C(=O)NC(C(C)C)C(=O)N5CCCC5C(=O)N(C)CC(=O)N(C)C(C(C)C)C(=O)OC4C)c3nc-2c(C(=O)NC2C(=O)NC(C(C)C)C(=O)N3CCCC3C(=O)N(C)CC(=O)N(C)C(C(C)C)C(=O)OC2C)c(N)c1=O (centres undefined) (I: TVP[Sar][NMeV] / II: TVP[Sar][NMeV]; ester I:1-I:C, II:1-II:C; linker I:N-II:N via Actinocin(9to1); configuration not given here) |  | 2.63%
CC(C)c1cnn2c(NCc3ccccc3)cc(NCCCCCCN)nc12 | 11800 nM (active) | 
CC(C=CC(=O)NO)=C[C@@H](C)C(=O)c1ccc(N(C)C)cc1 | 372 nM (active) | 
c1ccc(CNc2nc(NCc3ccccc3)c3ccccc3n2)cc1 | 8330 nM (active) | 
CN(C)c1ccc2cc(C(=O)N[C@@H](CCCN=C(N)CCl)C(=O)NCc3ccccc3)ccc2c1 | 4690 nM (active) | 
COc1cccc2c1C(=O)c1c(O)c3c(c(O)c1C2=O)C[C@@](O)(C(=O)CO)C[C@H]3O[C@H]1C[C@H](N)[C@H](O)[C@H](C)O1 | 264 nM (active) | 
CCC(C(=O)O)C1CCC(C)C(C(C)C(O)C(C)C(=O)C(CC)C2OC3(C=CC(O)[C@@]4(CC[C@](C)(C5CC[C@@](O)(CC)C(C)O5)O4)O3)C(C)CC2C)O1 (some centres undefined) | 2090 nM (active) | 
CCC(C=C[C@@H]1OC(=O)C=C[C@H]1C)=C[C@H](C)CC=CC(C)=C[C@@H](C)C(=O)[C@@H](C)[C@H](O)[C@@H](C)CC(C)=CC(=O)O | 13.9 nM (active) | 
CC(C)C[C@H](NC(=O)CNC(=O)c1cc(Cl)ccc1Cl)B1OC(=O)CC(CC(=O)O)(C(=O)O)O1 (some centres undefined) | 29.6 nM (active) | 
COc1cc2c(cc1OC)[C@@H]1C(=O)c3ccc4c(c3O[C@@H]1CO2)C=CC(C)(C)O4 | 41.8 nM (active) | 
